Bioassay records: PubChem BioAssay, several laboratories
HSF1 activator: increases HSF-1 driven luciferase reporter signal; AID 504408; 1.7% of 300,000 active; NIH3T3-HGL HSF-1 luciferase reporter, MG132, 8 h; 100% = twice DMSO control signal; activation, % at 9 µM;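 active means mean replicate activation of at least 50% with a set share of replicates each reaching 50%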;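 further: 0% = median of the neutral control wells and 100% = twice that signal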
NR0B1 inh: NR0B1 (DAX1) inhibition; P51843; HEK293 Gal4-DAX1 luciferase reporter, luminescence; inhibition, % at 6.75 µM; 0.99% of 340,000 active;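 active means inhibition above the mean over all tested compounds plus 3 SD, cut at about 4.2% in these data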;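 further: 0% = DAX1-transfected cells with DMSO and 100% = empty-vector control cells with DMSO; inhibition shows as a rise in luminescence from relieved DAX1 repression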
AHR act: activators of human aryl hydrocarbon receptor; P35869; AHR-responsive luciferase reporter cells, luminescence; activation, % at 5 µM; 2.5% of 320,000 active; in the data active means activation above about 47%;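 further: 0% = vehicle wells and 100% = reference agonist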
Target sequence (P35869 whole entry, looked up): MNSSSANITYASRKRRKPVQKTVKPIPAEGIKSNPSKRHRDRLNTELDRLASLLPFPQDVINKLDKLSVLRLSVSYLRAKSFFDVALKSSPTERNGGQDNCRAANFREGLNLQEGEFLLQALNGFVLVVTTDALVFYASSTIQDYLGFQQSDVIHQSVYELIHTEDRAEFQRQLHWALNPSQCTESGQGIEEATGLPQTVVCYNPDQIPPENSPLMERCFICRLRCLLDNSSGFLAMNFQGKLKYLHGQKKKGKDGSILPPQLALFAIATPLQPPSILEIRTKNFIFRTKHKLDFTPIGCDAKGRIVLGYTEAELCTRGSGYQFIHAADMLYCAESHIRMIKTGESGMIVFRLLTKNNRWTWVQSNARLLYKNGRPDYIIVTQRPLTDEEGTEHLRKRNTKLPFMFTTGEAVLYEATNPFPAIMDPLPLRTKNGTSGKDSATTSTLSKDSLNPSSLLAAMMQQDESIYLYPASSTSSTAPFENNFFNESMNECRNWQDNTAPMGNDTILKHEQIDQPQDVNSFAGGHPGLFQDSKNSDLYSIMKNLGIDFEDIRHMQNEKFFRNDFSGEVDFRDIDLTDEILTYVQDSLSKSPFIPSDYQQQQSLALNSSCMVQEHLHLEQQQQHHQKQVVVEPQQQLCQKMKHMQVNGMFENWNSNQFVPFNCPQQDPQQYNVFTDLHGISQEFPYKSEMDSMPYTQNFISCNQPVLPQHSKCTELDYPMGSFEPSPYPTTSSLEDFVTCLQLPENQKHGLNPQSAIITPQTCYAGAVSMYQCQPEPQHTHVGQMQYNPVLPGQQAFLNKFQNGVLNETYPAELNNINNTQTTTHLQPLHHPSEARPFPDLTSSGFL
HSF1 inh: HSF1 inhibition | NIH3T3-HGL HSE-luciferase, MG132-induced, luminescence 8 h; stronger effect = lower value | activity change, negative = inhibition, % at 7.5 µM (by protocol) | 0.77% of 300,000 active;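 active means more than half of replicate wells show activity change below -50%, luminescence cut by over half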;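 further: luciferase reports HSF-1 transcriptional activity via heat shock element; 0% = median of DMSO wells and -100% = zero luminescence signal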
FXN GAA850 act: increases GAA850 frataxin promoter reporter activity; 0.56% of 360,000 active; activation, % at 6 µM; HEK293 lucGAA850 FXN promoter luciferase reporter, 24 h; percent of 10 µM SAHA response;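 active means activation above the average of all compounds screened plus 3 SD, cutoff fixed separately per campaign, cut at about 7.5% in these data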;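 further: 0% = DMSO wells and 100% = 10 µM SAHA wells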
The depositor's hits bear a star; · = not tested or not shown. Shown are actives, neighbours in structure and some others; about 5.4% of the full set was active somewhere.

SMILES	HSF1 activator	NR0B1 inh	AHR act	HSF1 inh	FXN GAA850 act
CCc1cc2c(=O)c(-c3nc(C)cs3)coc2cc1O	25	2	60*	21	4
O=C(COC(=O)Cc1ccc(Cl)cc1Cl)Nc1ccccc1OC(F)F	-10	-2	0	5	-1
CC(C)CC(=O)Nc1ccc(Oc2ccc3c(c2)C(=O)NC3=O)cc1	-4	0	-4	-5	0
CN1CCN(/N=C/c2nc(-c3ccc(Cl)cc3)n3ccccc23)CC1	-3	0	48*	-11	5
CC(C)(O)/C=C/C[C@](C)(O)C1CC[C@]2(C)C1[C@H](O[C@H]1O[C@@H](CO)[C@H](O)[C@@H](O)[C@@H]1O)CC1[C@@]3(C)CC[C@H](O)C(C)(C)C3[C@@H](O)C[C@]12C (stereo partly specified)	·	0	-1	·	1
COc1ccc(CCNC(=O)c2cc3c(C)nccc3[nH]c2=O)cc1OC	-3	-1	1	-6	2
Cc1ccc(NC(=S)N(CCN2CCOCC2)Cc2cc3cc4c(cc3[nH]c2=O)OCO4)cc1	-1	0	6	-5	1
CCOC(=O)N1CCN(C(=O)c2ccc(CS(=O)(=O)c3c(Cl)cccc3Cl)o2)CC1	-82	1	1	-77*	2
CC(C)C[C@@H](NC(=O)C1CCC(CNC(=O)[C@@H]2CCCN2C(=O)OC(C)(C)C)CC1)C(=O)O (stereo partly specified)	-7	0	·	-8	1
COc1ccccc1NS(=O)(=O)c1cccc2cccnc12	7	5.4*	19	2	-1
CN(C(=O)COC(=O)c1ccccc1SCC(=O)N1CCCC1)C1(C#N)CCCCC1	·	0	4	·	0
Cn1c(O)c(C=Nc2ccc(Br)cc2)sc1=O	58*	-1	63*	24	4
COC(=O)C(Cc1ccccc1)NC(=O)CNC(=O)c1sc2ccccc2c1Cl (stereo unspecified)	-63	1	3	-53*	-1
O=C(CCNC(=O)C1CCN(S(=O)(=O)c2ccc(F)cc2)CC1)NCc1ccccc1	-1	0	-1	2	1
N/C(=N\OC(=O)COc1ccc(Cl)cc1Cl)c1cccnc1	93*	0	20	49	6
CCOC(=O)c1c(N2C(=O)C3C4C=CC(O4)C3C2=O)sc2c1CCCC2 (stereo unspecified)	104*	-2	2	68	-7
Cc1c(/C=N/NC(N)=O)c2ccccn2c1C(=O)c1ccncc1	4	0	30	-4	5
COc1ccccc1CNC(=O)c1nccnc1CO	-5	2	·	-3	0
FC(F)(F)c1ccc(-c2csc(-c3ccno3)n2)cc1	25	0	63*	-2	1
O=C(O)c1cccc(COc2ccccc2Cl)c1	-88	-6	-13	-86*	-3
COc1cc(OC)c(N(C)C(=O)c2cn(C)c(=O)c3cc(OC)c(OC)cc23)cc1Cl	6	0	3	-7	1
CCc1nc2ccc(C(=O)N(C)Cc3ccco3)cn2c1N(CC)Cc1cccc(Br)c1	·	·	·	·	-2
Cc1cc(C)c(NC(=O)Nc2ccc3c(c2)OCO3)c(C)c1	-80	2	51*	-75*	4
CCOc1ccccc1N(CC(=O)Nc1ccc2c(c1)OCCO2)S(C)(=O)=O	-2	1	18	0	1
CCOC(=O)c1ccccc1NC(=O)CSc1ccc(-c2ccccn2)nn1	-7	0	0	4	-1
SMILES	HSF1 activator	NR0B1 inh	AHR act	HSF1 inh	FXN GAA850 act
COc1ccc(NC(=O)CSc2nnnn2C2CC3C=CC2C3)cc1 (stereo unspecified)	-7	0	3	4	1
CCCCN1C(=O)N(c2nnc(C(C)(C)C)s2)C(O)C1c1ccc(C)cc1 (stereo unspecified)	7	-1	0	1	1
CN1C(=O)C(CC(=O)Nc2ccc(Cl)cc2)N(Cc2ccco2)C1=S (stereo unspecified)	53*	4	6	36	3
CCc1ccc(NC(=O)CCC(=O)N2CCSc3ccccc32)cc1	8	1	69*	7	-2
Cn1cnc(S(=O)(=O)N2CCCC(c3cc(C(=O)Nc4ccc(F)c(Cl)c4)no3)C2)c1 (stereo unspecified)	·	·	·	·	1
CC(=O)Oc1cc(O)c2c(=O)c(OC(C)=O)c(-c3ccc(OC(C)=O)c(OC(C)=O)c3)oc2c1	-16	4.5*	26	-18	1
CC(NC(=O)Cn1cccc1C(=O)c1ccccc1)c1ccc2c(c1)OCCO2 (stereo unspecified)	-14	3	9	3	-1
CNc1ccccc(-c2ccc3cc4c(cc3n2)OCO4)c1=O	9	0	70*	14	1
